Bioassay records from PubChem.
RORg inh = ROR gamma (mouse) transcription inhibition; 310,000 compounds, 5.4% hits; Potency, µM (series often up to 53.6 µM), most hits filed as inhibitors; AID 2551; Drosophila S2 Gal4-RORgamma UAS-luciferase reporter, 20 h; note: nearly all actives have a fitted effect of over 60% in size
Target sequence (P51450 whole entry, looked up, the tested form may be a part): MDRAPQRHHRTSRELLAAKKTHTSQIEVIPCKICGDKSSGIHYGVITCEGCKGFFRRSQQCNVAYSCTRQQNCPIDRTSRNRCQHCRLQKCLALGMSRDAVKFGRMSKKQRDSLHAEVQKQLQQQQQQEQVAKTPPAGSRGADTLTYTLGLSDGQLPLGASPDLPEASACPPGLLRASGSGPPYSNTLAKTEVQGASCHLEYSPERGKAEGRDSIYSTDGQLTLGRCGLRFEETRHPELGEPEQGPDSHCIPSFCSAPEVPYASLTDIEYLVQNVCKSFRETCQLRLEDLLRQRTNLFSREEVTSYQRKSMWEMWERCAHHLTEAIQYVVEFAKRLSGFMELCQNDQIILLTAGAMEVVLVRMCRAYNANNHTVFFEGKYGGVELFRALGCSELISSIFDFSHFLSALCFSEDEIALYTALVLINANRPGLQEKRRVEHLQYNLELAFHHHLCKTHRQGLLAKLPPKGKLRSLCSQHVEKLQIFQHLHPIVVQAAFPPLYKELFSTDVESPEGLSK
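Luminescence from a UAS-regulated Photinus luciferase reporter in stably transfected Drosophila Schneider cells is measured; decreased signal marks ROR gamma inhibition. Fusion expression is induced by 700 uM copper sulfate for 20 hr.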
p53 reactivator = mutant p53 re-activation in reporter cells; H1299 p53-A138V BP100-luciferase reporter, luminescence, 24 h; Potency, µM (series often up to 92.2 µM), most hits filed as activators; 320,000 compounds, 0.063% hits; AID 504706; note: nearly all actives have a fitted effect of over 45% in size
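p53-null H1299 cells stably carrying temperature-sensitive p53-A138V and a BP100-luciferase reporter were pinned with compounds (4-point, 1:5 series) and held 24 hrs at 37 deg C. Luminescence was read 10 min after detection reagent.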
VP16 counter = Gal4-VP16 reporter inhibition counter-screen; Drosophila S2 Gal4-VP16 UAS-luciferase, luminescence, 20 h; 310,000 compounds, 3.5% hits; Potency, µM (doses to about 53.6 µM), hits mostly inhibitors; AID 2546;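 note: Gal4-VP16 expression switched on by copper sulfate through the metallothionein promoter; nearly all actives have a fitted effect of over 50% in size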
ELG1 DNA repair = blocks ELG1-dependent DNA repair in HEK293T cells | Potency, µM (titrated, usually from 46.1 µM), usual class: inhibitors | HEK293T ELG1-luciferase reporter, luminescence, 16 h; DNA damage induced by 5-fluorouridine | 330,000 compounds, 2.3% hits; note: nearly all actives have a fitted effect of over 55% in size
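Cells (2,000 per well) received 5-fluorouridine plus test compound or DMSO and were incubated 16 hr at 37 °C, 5% CO2. Luciferase activity was read by luminescence 30 min after ONE-Glo addition; signal suppression marked inhibition of damage-induced ELG1 function.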
BRCA1 expr act = BRCA1 expression activation; 380,000 compounds, 1.1% hits; Potency, µM (titrated, usually from 46.1 µM), most hits filed as activators; MCF7-BRCA1-FFLuc reporter, luminescence, 48 h; response scale: scaled: vehicle 0%, 10 µM genistein 100%; note: nearly all actives have a fitted effect of over 80% in size
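MCF7-BRCA1-FFLuc cells, 2000/well in phenol-red-free MEM, attached 2 h then treated 48 h at 37 C. Luciferase luminescence read 15 min after reagent; normalized to genistein maximum activation (10microM) and DMSO, concentration-response fitted.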
Giardia kill = Giardia lamblia killing; Giardia lamblia trophozoite viability; activity change, % at 7.66 µM, hits read low; 340,000 compounds, 0.15% hits; AID 540267; in the data active = activity change below about -80%; inconclusive = between about -30% and that limit;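 note: parasites exposed to compound for two days anaerobically before the ATP read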
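Trophozoites 100 cells/well + cpd; 48 hrs, 37 deg C, anaerobic. ATPLite 1-Step added, 15-30 min RT, luminescence read (ATP-based viability).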
Of the large screens only hits and unclear results are named; the others gave an inactive call. The list is not random: actives were taken first. Their share in the collection is about 7.6%. Unless noted, calls come from the whole dose curve; as a rule, active = well fitted curve in the direction sought with a large enough effect; inconclusive = small, poorly fitted or top-dose-only effect, or another doubt; inactive = no such curve, though single readings can be large; an effect the other way counts as inactive or inconclusive.

O=C(CNC(=O)c1cccs1)OCc1ccc(Br)cc1	none
NNc1nc2c(F)cc(F)cc2s1	RORg inh inconclusive, p53 reactivator inconclusive, VP16 counter 18µM, ELG1 DNA repair inconclusive
O=C(CCNC(=O)c1ccccc1Cl)Nc1ccc(S(=O)(=O)Nc2nccs2)cc1	none (no result: RORg inh, VP16 counter)
c1ccc2[nH]c(CSc3nc4ccccc4o3)nc2c1	RORg inh 2µM, VP16 counter inconclusive, ELG1 DNA repair inconclusive
O=c1c([N+](=O)[O-])cccn1Cc1ccccc1Cl	VP16 counter inconclusive, Giardia kill inconclusive
Cn1c(=O)c(C(=O)CN2CC(=O)Nc3ccccc32)c(N)n(Cc2ccccc2)c1=O	none
CC(=O)c1ccc(NC(=O)CCCC(=O)c2ccccc2)cc1	none
Cc1cc(C(=O)COC(=O)c2ccc[nH]c2=O)c(C)n1-c1ccc(F)cc1	RORg inh 10µM, p53 reactivator inconclusive, VP16 counter 7.08µM, ELG1 DNA repair inconclusive, BRCA1 expr act inconclusive
CCCCNC(=S)N/N=C/c1ccccc1F	RORg inh 2.51µM, VP16 counter 3.16µM
O=C(/C=C/c1cccs1)Nc1cccnc1	p53 reactivator inconclusive, ELG1 DNA repair inconclusive, BRCA1 expr act 11µM
CC(=O)c1c(C)[nH]c(C(=O)OCC(=O)Nc2ccc3c(c2)OCCO3)c1C	ELG1 DNA repair 14.6µM (no result: RORg inh, VP16 counter)
COc1ccc(N(C)S(=O)(=O)c2cccc(C(=O)Nc3ccc(OC)nc3)c2)cc1	RORg inh inconclusive, ELG1 DNA repair 18.4µM (no result: BRCA1 expr act, Giardia kill)
COc1cc(/C=N/NC(N)=S)ccc1OCC(=O)Nc1ccc(C)c(C)c1	RORg inh 11µM, VP16 counter inconclusive (no result: p53 reactivator, ELG1 DNA repair)
CCC(=O)Nc1ccc2nc(C3CC3)n(Cc3ccccc3)c(=O)c2c1	RORg inh inconclusive, ELG1 DNA repair inconclusive, BRCA1 expr act 4µM
CC(=O)c1cccc(NC(=O)c2ccc(N(C)S(=O)(=O)c3ccc(C)cc3)cc2)c1	ELG1 DNA repair 16µM
COc1ccc(/C=N/n2c(-c3cc(C)[nH]n3)n[nH]c2=S)cc1	none
CC1(C)Cc2c(sc(NC(=O)c3ccc4ncsc4c3)c2C(N)=O)C(C)(C)N1	RORg inh inconclusive, p53 reactivator inconclusive, VP16 counter inconclusive, ELG1 DNA repair inconclusive
CCOC(=O)CNC(=O)O[C@@H]1C(=O)c2cc(OC)ccc2O[C@H]1c1cccc(OC)c1	none (no result: p53 reactivator, ELG1 DNA repair, BRCA1 expr act, Giardia kill)
N/C(=N\OC(=O)c1ccco1)c1cccc(Br)c1	VP16 counter inconclusive, ELG1 DNA repair inconclusive
C[C@H](CO)N1C[C@H](C)[C@@H](CN(C)C(=O)Nc2ccc(C(F)(F)F)cc2)Oc2c(NC(=O)Nc3ccc(C(F)(F)F)cc3)cccc2C1=O	ELG1 DNA repair 16µM (no result: RORg inh, VP16 counter)
CCOC(=O)Cc1c(C)nc2c(-c3ccc(Cl)cc3)c(C)[nH]n2c1=O	RORg inh 6.3µM, VP16 counter 6.3µM
Cn1nnnc1Sc1ncnc2scc(-c3ccc(F)cc3)c12	RORg inh 10µM
O=C(/C=C/c1ccccc1)c1cc(Br)ccc(=O)c1O	RORg inh inconclusive, p53 reactivator inconclusive, VP16 counter inconclusive, ELG1 DNA repair inconclusive
COc1cccc(NC(C)C(=O)N2CC(C)OC(C)C2)c1 (configuration not stated)	none
CC(C)OC(=O)N(C)C[C@@H]1OCc2cnnn2CCCC(=O)N([C@@H](C)CO)C[C@@H]1C	none (no result: RORg inh, p53 reactivator, VP16 counter, ELG1 DNA repair, Giardia kill)
COc1ccccc1Nc1nc(N)nc(CN2CCc3ccccc3C2)n1	RORg inh 11.2µM, VP16 counter inconclusive
CCOc1c(OC(C)=O)ccc(/C=C/c2ccc3cccc(OC)c3n2)c1[N+](=O)[O-]	RORg inh inconclusive
Nc1n[nH]c(-c2ccc(F)cc2)n1	none
Cc1cc(CN(C)C(=O)CC2C(=O)NCCN2Cc2c(F)cccc2Cl)on1 (configuration not stated)	none
CCn1c(C)nc2cc(-c3nc4n(n3)Cc3ccccc3-4)ccc21	RORg inh 0.891µM, VP16 counter 0.0447µM, ELG1 DNA repair inconclusive, BRCA1 expr act inconclusive, Giardia kill -104.7
COc1ccc(NC(=O)/C(C#N)=C\c2ccc(OCc3ccc(C(=O)O)cc3)c(OC)c2)cc1	ELG1 DNA repair inconclusive
CCOc1ccc(-c2n[nH]c(C(=O)NN)c2C)cc1	p53 reactivator inconclusive, ELG1 DNA repair inconclusive, BRCA1 expr act 10µM
COc1ccc2nc3oc(C(=O)N4CC(C)CC(C)C4)cc3cc2c1 (configuration not stated)	ELG1 DNA repair inconclusive
Cc1cccc(C(=O)O/N=C(\N)Cc2cccc3ccccc23)c1	RORg inh inconclusive, VP16 counter 11.2µM
N#CC1(NC(=O)COC(=O)c2cc(O)c3ccccc3c2O)CCCCC1	none (no result: RORg inh, VP16 counter)
Cc1sc2nc(CN3CCN(c4ccc(O)cc4)CC3)[nH]c(=O)c2c1C	ELG1 DNA repair 21µM
CCCCOc1cccc(C2(C(=O)O)CCCC2)c1	none
Nc1nc(COC(=O)C2CC(=O)N(Cc3ccccc3Cl)C2)nc(Nc2ccccc2)n1 (configuration not stated)	none (no result: RORg inh, VP16 counter)
CC1=CC(c2ccccc2)=Nc2ccc(C)cc2N1	p53 reactivator inconclusive, ELG1 DNA repair inconclusive, BRCA1 expr act 7.1µM
O=[N+]([O-])c1cccc(/C=N/Nc2nccnc2Cl)c1	ELG1 DNA repair inconclusive, BRCA1 expr act 7.94µM
Cc1cccc2sc(N)nc12	none (no result: p53 reactivator, ELG1 DNA repair, BRCA1 expr act, Giardia kill)
S=C(Nc1ccc(Cl)cc1)N1CCOCC1	none (no result: RORg inh, p53 reactivator, VP16 counter, ELG1 DNA repair)
Cn1cc(/C=C(\C#N)C(=O)Nc2cccc([N+](=O)[O-])c2)c2ccccc21	ELG1 DNA repair inconclusive
O=C(N/N=C/c1ccccc1O)c1cc(=O)[nH]c2ccccc12	RORg inh 7.94µM, VP16 counter inconclusive (no result: BRCA1 expr act, Giardia kill)
CN1CCc2c(OCc3ccc(F)cc3)cccc2C1=O	none
Cc1ccc2c(cnn2C(=O)CCCC(=O)NC(C)c2ccccc2)c1 (configuration not stated)	BRCA1 expr act 2.5µM
COc1cccc(C2=NOC(C(=O)Nc3cc(OC)c(OC)c(OC)c3)C2)c1 (configuration not stated)	ELG1 DNA repair 18µM
O=C(N/N=C/c1c(O)ccc2ccccc12)Nc1ccccc1	none (no result: RORg inh, p53 reactivator, VP16 counter, ELG1 DNA repair)
COC(=O)CCNC(=O)c1ccc2nc(Cc3ccc(OC)cc3)oc2c1	none (no result: RORg inh, p53 reactivator, VP16 counter, ELG1 DNA repair)
CC(C)CC(=O)NC(=S)Nc1ccccc1N1CCCC1	RORg inh 4µM, VP16 counter 11µM
CC1(C)CC[C@]2(C(=O)O)CC[C@]3(C)C(=CCC4[C@@]5(C)CC[C@H](O)C(C)(C)C5CC[C@]43C)C2C1 (some centres not stated)	RORg inh 6.3µM, Giardia kill inconclusive
Cc1cccc(NC(=O)c2nc[nH]c2C(=O)N[C@@H](CCCCNC(=O)OC(C)(C)C)C(=O)OC(C)(C)C)c1	RORg inh 6.31µM, VP16 counter 15.8µM, ELG1 DNA repair 14.6µM
